Screens: PubChem, several laboratories
PG9 Ab binder: PG9 antibody binding by small molecule. 360,000 compounds, 0.43% hits. TR-FRET gp120-PG9 antibody binding. AID 624416. inhibition, % at 6.7 µM; in the data active means inhibition above about 8.5%
PP5 primary: PP5 (human) phosphatase inhibition; P53041; purified PP5c, OMFP substrate fluorescence; inhibition, % at 6.7 µM; 320,000 compounds, 0.18% hits;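 active means inhibition above the campaign's mean inhibition across all tested compounds plus 3 SD, cut at about 9.5% in these data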;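 further: 0% = DMSO only and 100% = 100 µM cantharidin control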
proKLK7 act: activators of human kallikrein-7 zymogen | P49862 | AID 652039 | 370,000 compounds, 0.9% hits | activation, % at 7 µM | purified proKLK7, EDANS-DABCYL substrate fluorescence; 100% is mature enzyme control, 0% vehicle;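 active means activation above the mean of all tested compounds plus 3 SD, computed per campaign excluding outliers beyond control limits, cut at about 13% in these data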
Target sequence (P49862 whole entry, looked up): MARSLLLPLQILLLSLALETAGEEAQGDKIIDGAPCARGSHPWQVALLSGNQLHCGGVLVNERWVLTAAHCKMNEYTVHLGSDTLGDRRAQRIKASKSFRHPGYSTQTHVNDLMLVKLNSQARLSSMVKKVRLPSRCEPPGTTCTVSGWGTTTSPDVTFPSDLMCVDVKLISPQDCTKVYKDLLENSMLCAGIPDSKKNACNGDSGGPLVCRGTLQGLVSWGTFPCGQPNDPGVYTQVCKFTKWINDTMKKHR
NR1D1 modulator: Rev-erb alpha (human) modulation | P20393 | Rev-erbα–FITC-DNA binding, fluorescence polarization, 90 min | activity, % at 10 µM | 370,000 compounds, 0.79% hits | AID 1259318;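 active means activity above about 14%, limit read from the data; passing the limit was not always enough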;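 further: 0% = DMSO wells with 35 nM protein and 100% = DMSO wells with 750 nM protein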
JMJD2C inh: human JMJD2C demethylase inhibition | GST-JMJD2C(1-420) H3K9me3 demethylation, DELFIA europium | 330,000 compounds, 0.069% hits | inhibition, % at 2.35 µM | Q9H3R0 | AID 2099;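 active means more than half of a compound's replicate wells show inhibition beyond 50%, single wells judged on their own value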;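 further: signal counts dimethyl H3K9 product captured on neutravidin plate; 0% = median of DMSO wells and 100% = 0.3 times that DMSO median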
PP1 inh: counter-screen for PP5 inhibitors: inhibitors of human PP1-alpha. AID 2235. 320,000 compounds, 0.9% hits. inhibition, % at 6.7 µM. purified PP1alpha, OMFP fluorescence;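 active means inhibition above the mean inhibition of all tested compounds plus 3 SD, computed separately for each screening campaign, cut at about 15% in these data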
Target sequence (P62136 whole entry, looked up): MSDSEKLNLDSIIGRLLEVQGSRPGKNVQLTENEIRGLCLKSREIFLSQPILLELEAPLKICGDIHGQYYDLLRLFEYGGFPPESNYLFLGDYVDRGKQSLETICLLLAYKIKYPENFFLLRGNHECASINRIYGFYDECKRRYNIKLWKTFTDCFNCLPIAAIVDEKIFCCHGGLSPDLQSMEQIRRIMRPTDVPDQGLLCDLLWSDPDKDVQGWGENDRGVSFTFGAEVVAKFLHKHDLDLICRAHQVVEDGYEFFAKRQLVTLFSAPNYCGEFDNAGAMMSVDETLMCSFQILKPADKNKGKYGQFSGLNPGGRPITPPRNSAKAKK
KLK7 act conf: proKLK7 activation, confirmation; shares compounds with proKLK7 act; purified proKLK7, EDANS-DABCYL substrate fluorescence; scaled: vehicle 0, mature enzyme 100; activation, % at 7 µM; 3,200 compounds, 68% hits;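 active means activation, as change over the incubation, above the mean of all tested compounds plus 3 SD, cut at about 13% in these data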
EDANS-DABCYL int: optically interferes with EDANS-DABCYL signal, flagging KLK7 hits | shares compounds with proKLK7 act | EDANS-DABCYL substrate fluorescence interference, no enzyme, 4 h; solvent 0%, active enzyme control 100% | activation, % at 7 µM | 3,200 compounds, 80% hits;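 active means activation above the all-compound mean plus 3 SD, ignoring values outside control-based bounds, cut at about 4.8% in these data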;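 further: value is the 4 h activation minus the activation read at time zero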
EDANS interf: counter-screen for kallikrein-7 activators: EDANS-DABCYL interference, dose response | EC50, µM | shares compounds with proKLK7 act | 250 compounds, 20% hits | EDANS-DABCYL peptide fluorescence interference, no enzyme | AID 720493;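 active means compounds that raise the fluorescence signal in this interference counterscreen, with EC50 at or below 10 µM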;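 further: intact quenched peptide substrate alone read at 355 nm excitation and 520 nm emission; signal is fluorescence gain from T0 to T4 after four hours at room temperature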
Numbers without * were called inactive; i = inactive; / = no result given. Only some compounds are listed: those with a hit (about 2.8% of all), similar ones and a draw of the others.

SMILES	PG9 Ab binder	PP5 primary	proKLK7 act	NR1D1 modulator	JMJD2C inh	PP1 inh	KLK7 act conf	EDANS-DABCYL int	others
COC(=O)C1=CN(CC2CCCO2)C=C(C(=O)OC)C1c1cccc(O)c1 (centres undefined)	1.4	0.5	62.8*	7.9	17.0	0.6	65.5*	61.1*
OCc1ccccc1-c1cnc2cccnn12	-0.1	/	82.0*	-4.8	/	/	66.5*	78.6*
CCc1cc(-c2[nH]ncc2-c2nc3ccccc3n2C)c(O)cc1O	-0.8	0.9	0.2	-1.8	47.5	-0.3	/	/
CCOC(=O)CC[C@@]1(C(=O)OCC)C[C@@H](CC(=O)NCC23CC4CC(CC(C4)C2)C3)C(=O)N2CCCC=C21	/	/	0.0	7.7	/	/	/	/
Cc1cccc(-c2cccc3c4c([nH]c23)[C@@H]2C[C@H]3[C@@H](CN2CC4)[C@H](C)ON3C)c1	/	/	2.2	5.6	/	/	/	/
CCOc1ccc(C(=O)Nc2ccc3nc(N4CCN(CC)CC4)cc(C)c3c2)cc1	-0.1	4.0	38.1*	5.4	-23.6	1.3	217.1*	191.6*
Cc1ccc(NC(=O)C2=CC(c3cccs3)=NS(=O)(=O)N2C)cc1	-1.4	4.5	18.3*	3.3	-49.3	1.7	21.8*	12.7*	EDANS interf=i
N=c1c(C(=O)NC2CCCC2)cc2c(=O)n3ccccc3nc2n1CCCN1CCOCC1	-1.1	-0.8	26.0*	-4.1	4.3	1.7	-23.6	-17.1
CCN1CCCC1Cn1cnc2c([nH]c3ccc(C)cc32)c1=O (centres undefined)	0.4	-0.7	16.1*	-2.2	-19.2	-1.3	4.8	5.0*
Cc1[nH]n(-c2cccc3ccccc23)c(=O)c1C=Nc1ccc2[nH]c(=O)[nH]c2c1	-3.0	0.2	0.2	5.9	4.0	-1.0	/	/
CC1=NN(c2ccccc2)C(=O)/C1=C/c1cccs1	-2.8	2.5	0.3	-2.5	0.8	-1.2	/	/
N#CC1=C(N)Oc2cc(N)ccc2C1c1ccc(Cl)cc1 (centres undefined)	0.5	7.9	0.6	6.3	-10.1	-3.8	/	/
O=C(Nc1nccs1)c1cc(-c2ccco2)nc2ccccc12	-3.1	1.4	15.5*	-32.5	4.2	8.5	0.9	-2.1
COC(=O)c1nc2n(n1)C(c1cccc(Cl)c1)C1=C(CCCC1=O)N2 (centres undefined)	0.7	-2.9	20.3*	0.6	-5.0	2.1	13.9*	18.6*
COc1cc2c(cc1OC)-c1cc(OCCN3CCOCC3)nc(=O)n1CC2	0.0	1.2	77.1*	-0.7	5.2	0.1	68.9*	63.6*
Cc1cc(=O)n2cc(-c3ccccc3)nc2[nH]1	-1.6	1.6	16.2*	-1.9	-3.4	-1.5	3.4	3.3
N/C(=N\N=C\c1ccc(Cl)cc1)N/N=C/c1ccc(Cl)cc1	/	/	/	0.9	/	/	/	/
COc1ccccc1CCn1cnc2c3cc(C)ccc3n(C)c2c1=O	-0.1	2.4	-0.6	-0.9	3.9	-0.5	/	/
COc1ccc(CNC(=O)O[C@H]2CC[C@@]34CCCN3C(=O)CCC[C@H]4[C@H]2C)cc1	/	/	/	-0.7	/	/	/	/
COc1ccccc1CNS(=O)(=O)c1ccc2c(c1)oc(=O)n2C	1.1	1.2	-0.4	2.3	9.3	0.7	/	/
CCc1cc2cc(C)cc(C)c2nc1SCC(=O)Nc1cc(C)on1	-0.3	2.9	-0.2	9.7	29.7	-1.1	/	/
CC(=O)c1ccc(N2CCN(C(=O)Nc3ccc(Cl)cc3)CC2)cc1	2.1	-0.8	0.7	9.6	-10.2	-5.5	/	/
CC1C2=C(CC(C)(C)CC2=O)NC2=C1C(=O)CC(C)(C)C2	3.1	-0.8	19.0*	3.0	5.2	2.8	73.6*	72.7*
COC(=O)COc1cc(OCC(=O)OC)c2c(C)c(Cl)c(=O)oc2c1	-1.6	-4.8	191.7*	-2.7	0.9	-3.3	303.6*	277.2*
Cc1ccc(-c2cnc3cccnn23)cc1F	1.1	/	22.8*	0.2	/	/	5.0	7.6*
SMILES	PG9 Ab binder	PP5 primary	proKLK7 act	NR1D1 modulator	JMJD2C inh	PP1 inh	KLK7 act conf	EDANS-DABCYL int	others
Cc1coc2c1c(C)cc1oc(=O)c(CC(=O)NCC(=O)O)c(C)c12	0.8	/	15.9*	-2.5	6.4	/	57.1*	59.4*
CCCN(CCC)CCCNC(=O)c1cc2c(=O)n(CC)c3ccccc3c2s1	2.1	1.2	18.8*	3.5	-17.3	-3.4	-8.2	-11.6
O=c1c(-c2cccs2)nc2ccccc2n1C(c1ccccn1)c1nc2ccccc2[nH]1 (centres undefined)	-0.9	/	17.1*	-4.3	/	/	12.6	13.8*
Cc1nn(-c2ccccc2)c(C)c1N	-1.4	-1.2	-0.8	-2.6	-3.6	0.0	/	/
Cc1cc(C(=O)COc2ccc3ccc(=O)oc3c2)c(C)n1Cc1cccs1	2.4	1.7	77.9*	8.8	-1.6	4.1	73.1*	89.4*
O=C(COC(=O)c1cc(Br)ccc1O)NNC(=O)c1ccc([N+](=O)[O-])cc1	-0.3	0.0	25.6*	8.4	/	0.8	39.7*	38.1*
c1ccc(-c2nc(N3CCNCC3)nc3ccccc23)cc1	-1.1	1.4	69.0*	-0.9	8.3	-0.4	17.9*	18.8*
COc1ccc(Cn2nnnc2CN(CCCN2CCOCC2)Cc2cc3cc(OC)ccc3[nH]c2=O)cc1	0.3	0.4	0.6	-0.8	5.1	-4.0	/	/
CCCC(=O)Nc1cc(C)c2c(=O)oc3ccccc3c2n1	-1.2	-2.2	-0.7	-2.7	5.9	1.3	/	/
CCc1ccc(-c2cc(C(=O)O)c3ccccc3n2)s1	1.6	/	66.0*	-5.4	-5.2	/	60.4*	60.0*
COc1cc2c(cc1OC)C(Cc1ccc(O)cc1)N(C)CC2 (centres undefined)	-1.8	1.1	17.5*	0.2	-25.6	-0.9	68.3*	89.8*
Cc1ccc(C(C)C)c(OCc2ccc(C(=O)N/N=C/c3ccc(O)c(O)c3)cc2)c1	1.7	7.1	-1.5	1.1	-11.9	4.0	/	/
Cc1cc(CNC(=O)c2cc(-c3ccccc3)nc3ccccc23)nn1C	-0.3	1.9	-0.4	2.1	2.3	-1.0	/	/
O=C(COC(=O)c1cc(Cl)ccc1O)NNC(=O)c1ccccc1F	0.1	/	85.7*	-2.1	0.1	/	137.4*	124.0*
O=c1c2cc(N3CCOCC3)ccc2[nH]c(=S)n1CCCN1CCCCC1	-0.8	3.3	120.8*	-1.4	-2.4	-6.7	29.4*	24.1*	EDANS interf=>69.5
C=CCN=C1NC(c2ccccc2C(F)(F)F)C(C(=O)OC)=C(C)N1Cc1cccc(C(F)(F)F)c1 (centres undefined)	-1.1	/	0.4	6.0	/	/	/	/
COc1cc2c(cc1OC)C(Cc1ccc(O)cc1)NCC2 (centres undefined)	-0.5	-1.0	4.3	-2.2	9.1	0.7	/	/
Cc1cc(=O)c2c(N(C)C)cccc2[nH]1	-0.6	/	82.5*	-2.0	/	/	56.8*	69.3*
O=[N+]([O-])c1cncc2[nH]cnc12	/	/	0.0	0.0	/	/	/	/
